“And” between values parts separate entries of the source, which are not always exact repeats. Equal values may be shown once. Among all 420,000 compounds or so, about 50,000 (12%) were called active. Inconclusive results (about 26%) are left out. Calls come from the whole dose curve; as a rule, active = well fitted inhibition curve with a large enough effect; inconclusive = small, poorly fitted or top-dose-only effect; inactive = flat fitted curve, though single readings scatter. What follows is part of a selection rich in actives, with near analogues and random picks from the rest.
assay: qHTS for Inhibitors of human tyrosyl-DNA phosphodiesterase 1 (TDP1): qHTS in cells in presence of CPT; settings: chicken DT40 Tdp1-/-;hTDP1 cells + 20 nM CPT, ATP luminescence, 48 h; series mostly up to 46.2 µM; activity change, negative = growth inhibition: at the top concentration; note: nearly all actives have a fitted effect of over 55% in size
Summary of the method: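 Chicken DT40 Tdp1-/- cells stably complemented with human TDP1 were seeded at 400 cells/well in medium containing 20 nM camptothecin, exposed to pin-transferred compounds, and grown at 37 °C for at least 48 hr. Viability was read as ATP luminescence.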
% is set by controls: 0 for no effect and ±100 for the full control effect; potency is the fitted concentration of half-maximal effect.

Compound	activity change, negative = growth inhibition	Potency
CCOC(=O)N1CCN(c2cc(C)c([N+](=O)[O-])cc2F)CC1		20.6 µM (active)
Nc1cccc(CCc2nc3ccccc3[nH]2)c1	-2.04% (inactive)	
COc1cccc(C(=O)Nc2ccc3nc4n(c(=O)c3c2)CCCCC4)c1		20.6 µM (active)
Cc1ccc(C(=O)NCCSc2c(C)[nH]c3ccccc23)cc1C		18.4 µM (active)
O=C(CC1CCCCC1)NCc1ccccc1	-27.5% (inactive)	
Cc1ccc(NC(=O)CCOc2ccccc2)cc1S(=O)(=O)Nc1ccccc1Cl	-1.11% (inactive)	
Cc1ccc2c(CC(=O)NCc3cccs3)coc2c1	-29.7% (inactive)	
COc1ccc(NC(=O)CSc2nnc(Cc3ccccc3)c(=O)n2N)cc1	-9.25% (inactive)	
CCCCOC(=O)c1ccc(N2C(=O)CC(N3CCN(C/C=C/c4ccccc4)CC3)C2=O)cc1 (centres undefined)	-15.8% (inactive)	
CC(=O)c1ccc(NC(=O)C(C)OC(=O)c2ccc(NS(=O)(=O)c3ccc4[nH]c(=O)[nH]c4c3)cc2)cc1 (centres undefined)	1.01% (inactive)	
Cc1ccc(Nc2nc(CSc3nnc(-c4ccncc4)n3-c3ccccc3C)cs2)cc1		13 µM (active)
Fc1ccc(NC(=S)N2CCc3[nH]c4ccccc4c3C2)cc1	-0.771% (inactive)	
Cc1nn(C(C)(C)C)c(OC(=O)CC(C)C)c1S(=O)(=O)c1ccccc1	-23.6% (inactive)	
CCOc1ccccc1NC(=O)Cc1cccs1	-0.43% (inactive)	
COCCn1cnnc1SCC(=O)Nc1cccc(S(=O)(=O)N2CCCCC2)c1	-15.9% (inactive)	
O=C(COC(=O)c1cccs1)NCc1cccs1	2.73% (inactive)	
O=c1c(O)c(Br)ccc2c(Br)c(O)c(O)c(O)c12	-8.83% [at 9.04 µM] (inactive)	
COc1ccc(C(=O)NC(C)c2nccs2)cc1OC1CCN(C(C)C)CC1 (centres undefined)	-0.147% (inactive)	
Cc1ccc(-c2cc(-c3coc4ccccc4c3=O)c3c(n2)-c2cc(Cl)ccc2OC3)cc1	0.49% (inactive)	
c1coc(CNc2ncnc3ccccc23)c1		7.08 µM (active) and 10.3 µM (active)
Cc1ccc(N2C(=O)C(NC(=O)c3c(F)cccc3F)(C(F)(F)F)C3=C2CC(C)(C)CC3=O)cc1 (centres undefined)	20.2% (inactive)	
Cc1cc(C)c2nc(SCC(=O)N(C)C3CCS(=O)(=O)C3)cc(C)c2c1 (centres undefined)		23.1 µM (active)
COc1ccccc1CNC(=O)C(=O)NCC(c1ccco1)S(=O)(=O)c1ccc(F)cc1 (centres undefined)		20.6 µM (active)

Compound	activity change, negative = growth inhibition	Potency
CCCCOc1ccc(CN2C(=O)C(=O)c3cc(Br)cc(C)c32)cc1OC		0.82 µM (active)
Cc1cc(=O)oc2cc(OCC(=O)Nc3nnc(C4CC4)s3)ccc12	1.7% (inactive)	
CCOC(=O)N1CCC(=NNC(N)=O)CC1	17.9% (inactive)	
CCCCn1c(SCC(=O)NCCc2ccc(OC)c(OC)c2)nc2c1c(=O)n(C)c(=O)n2C	1.15% (inactive)	
Cc1ccc(S(=O)(=O)N(C)C)cc1NC(=O)COC(=O)/C=C/c1cccs1	-18.7% (inactive)	
CC1(C(=O)Nc2ccc3c(c2)OCCO3)CN(S(C)(=O)=O)CC(=O)N1Cc1cccc(F)c1 (centres undefined)	-19.9% (inactive)	
Cc1ccc(-c2nc3c(cnn3-c3ccccc3)c(=O)o2)cc1	-22.2% (inactive)	
CCCc1ccc(C(=O)COC(=O)CN2C(=O)NC3(CCCCC3C)C2=O)cc1 (centres undefined)	-21.8% (inactive)	
Cc1cccc(NC(=O)N2CCCCCC2)c1C	1.89% (inactive)	
CCOC(=O)c1ccc(Nc2cc(C)nc3nc(C)nn23)cc1	1.9% (inactive)	
COc1ccccc1C(=O)NC(=O)COC(=O)C1CC1	-14.2% (inactive)	
O=C1NC(c2ccccc2)Cc2ccncc21 (centres undefined)	-1.24% (inactive)	
O=C(Nc1cccc([N+](=O)[O-])c1)Nc1ccc(Cl)cn1	4.19% (inactive)	
COc1ccc(N2CCN(C(=S)Nc3ccc(S(N)(=O)=O)cc3)CC2)cc1	-27.4% (inactive)	
Cc1ccc(C(=O)N/C(=C\c2ccco2)C(=O)NC2CCS(=O)(=O)C2)cc1 (centres undefined)	13.6% (inactive)	
CSc1ncccc1C(=O)NCC(c1ccco1)N1CCCCC1 (centres undefined)	1.81% (inactive)	
O=C(/C=C/c1ccccc1[N+](=O)[O-])NCC1CCCO1 (centres undefined)	-3.02% (inactive)	
S=C(NCc1ccc(Cl)cc1)NC1CCCCC1	-20.8% (inactive)	
O=C(NCc1ccccc1)[C@H]1C[C@@H]1[C@H](NP(=O)(c1ccccc1)c1ccccc1)c1ccccc1		18.4 µM (active)
COc1ccc(-c2nnc(SCC(=O)NC3CCCCC3)o2)cc1OC		20.6 µM (active)
Cc1ccc(NS(=O)(=O)c2cccs2)cc1S(=O)(=O)N1CCCCCC1	-19.3% (inactive)	
CC(=O)c1ccc(N2CCN(c3nc4c(S(=O)(=O)c5ccccc5)nnn4c4ccc(Cl)cc34)CC2)cc1	-4.91% (inactive)	
O=C(CC(c1cccs1)N1Cc2ccccc2C1=O)Nc1ccc(F)cc1F (centres undefined)		20.6 µM (active)

Compound	activity change, negative = growth inhibition	Potency
Nc1ccn(C2CC(O)C(CO)O2)c(=O)n1 (centres undefined)	-0.714% (inactive)	
CC(=O)Nc1ccc(NC(=O)CN2CCCC(C)C2)c(Cl)c1 (centres undefined)	-20.9% (inactive)	
Cc1cccc(N2CCN(C(=O)CCn3c(=O)c4cccn4c4cccnc43)CC2C)c1 (centres undefined)		3.66 µM (active)
CCOC(=O)[C@]12CCC=C1N(Cc1ccco1)C(=O)[C@H](CC(=O)N1CCSCC1)C2	-27.5% (inactive)	
O=C(Nc1nnc(SCc2c(Cl)cccc2Cl)s1)c1cccc([N+](=O)[O-])c1	-2.24% (inactive)	
N#C/C=C(/c1ccc(F)cc1)N1CCOCC1	-2.86% (inactive)	
CC1CCN(C(=O)CCc2nnc3ccc(NCc4ccco4)nn23)CC1	-29.9% (inactive)	
COc1ccc(/C=C/c2noc(-c3ccccc3OC(C)=O)n2)cc1	0.465% (inactive)	
OCC1(Cc2ccccc2C(F)(F)F)CCN(Cc2cccc3cnccc23)CC1	-4.82% (inactive)	
O=C(O)c1cc(S(=O)(=O)N(Cc2ccccc2)c2ccccc2)ccc1Cl	14.8% (inactive)	
CCOc1ccccc1CN1CCN(C2CCC2)CC1CCO (centres undefined)	1.66% (inactive)	
CN(C(=O)COC(=O)CNC(=O)C12CC3CC(CC(C3)C1)C2)c1ccccc1	-8.7% (inactive)	
CCc1cccc(NC(=O)COC(=O)c2cc(=O)c3ccccc3o2)c1	5.89% (inactive)	
Cc1ccc(NC(=O)N2CCC(O)(c3cccnc3)CC2)cc1	3.12% (inactive)	
CCOc1ccc(C(=O)COC(=O)c2ccc(-n3cnnn3)cc2)cc1	11.6% (inactive)	
COCCN1CCn2c(nc3cc(NS(C)(=O)=O)ccc32)C1	-0.0281% (inactive)	
Cc1[nH]c2ccccc2c1C(=O)COC(=O)C(C)C	-4.53% (inactive)	
CS(=O)(=O)c1ccc(C(=O)NNC(=O)c2cccs2)cc1	-1.13% (inactive)	
COC(OC)c1ccnc(SCc2ccccc2Cl)n1	13.7% (inactive)	
CN1CCC[C@@H]1CCO[C@](C)(c1ccccc1)c1ccc(Cl)cc1		21.1 µM (active)
Cc1nc([N+](=O)[O-])cn1CC(=O)Nc1ccc2c(c1)OCO2	29% (inactive)	
Cc1ccc(C(=O)NNC(=O)c2ccncc2)cc1S(=O)(=O)N1CCCCC1	-14.8% (inactive)	
O=C(NCC1(N2CCCCC2)CCCCC1)c1ccc(NS(=O)(=O)c2ccc(F)cc2)cc1	-29.5% (inactive)	
